From ChEMBL document CHEMBL1157539, “Thousands of chemical starting points for antimalarial lead identification” (Nature, 2010) come the findings set out here.

For orientation: Inhibition means the change of the read-out against control, counted positive when it falls. Lower therefore signals little suppression.

What all share (type): functional
The subject of experiment [1] is Plasmodium falciparum. In words: GSK_TCMDC: Inhibition of Plasmodium falciparum 3D7 in whole red blood cells, using parasite LDH activity as an index of growth. Test compounds present at 2uM.
Experiment [2] has as its system Plasmodium falciparum. In words: GSK_TCMDC: Inhibition of Plasmodium falciparum Dd2 in whole red blood cells, using parasite LDH activity as an index of growth. Test compounds present at 2uM.
The next experiment has as its system HepG2. In words: GSK_TCMDC: Percent inhibition of human HepG2 cell line. Test compounds present at 10uM.

Consider `CN(C)C(=O)O[C@@H]1CN[C@H](C#Cc2cc3ncnc(Nc4ccc5c(cnn5Cc5cccc(F)c5)c4)c3s2)C1.Cl`, for which the Inhibition worked out at 97% in the experiment with Plasmodium falciparum [1], 68% in the experiment on Plasmodium falciparum [2] and 0% with HepG2.
Take `Cc1cc(N[C@@H](Cc2ccccc2)C(=O)NCCOc2ccccc2)nc(NCCc2ccccn2)n1.O=C(O)C(F)(F)F`: the Inhibition with Plasmodium falciparum [1] stood at 92%; in the experiment with Plasmodium falciparum [2] it was 42%; with HepG2, 12%.
As to `O=C(NC1CCN(c2ccc(F)cc2[N+](=O)[O-])CC1)c1cccs1`, the Inhibition with Plasmodium falciparum [1] is on record as 90%; in the experiment with Plasmodium falciparum [2], 91%; in the experiment on HepG2, 0%.
On the same counts, the results for `O=C(Nc1cccc(OC2CCN(Cc3ccccc3)CC2)c1)c1ccc(Cl)c(Cl)c1.O=C(O)C(F)(F)F` are 100%, 45% and 16%.
On the same counts, the results for `CN(C)CCCOc1cccc(CCNCc2cccc(Oc3ccc(Cl)cc3)c2)c1.O=C(O)C(F)(F)F` are 93%, 67% and 72%.
Take `CC(C)(C)c1ccc2oc(=O)n(C3CCN(C(=O)c4ccc([N+](=O)[O-])o4)CC3)c2c1`: the Inhibition was 94% in the experiment on Plasmodium falciparum [1], 87% with Plasmodium falciparum [2] and 0% in the experiment on HepG2.
In the case of `CC(C)C(C(=O)Nc1ccc2c(c1)OCO2)c1ccc(Cl)cc1` (centres undefined), the results for the Inhibition with Plasmodium falciparum [1], in the experiment on Plasmodium falciparum [2] and with HepG2 were 98%, 89% and 25%, respectively.
Consider `C=C[C@H]1CN2CC[C@H]1C[C@H]2[C@H](O)c1ccnc2ccc(OC)cc12.O.O=S(=O)(O)O`, for which the values for the Inhibition with Plasmodium falciparum [1], in the experiment with Plasmodium falciparum [2] and in the experiment on HepG2 were 97%, 22% and 0%, respectively.
On the same counts, the results for `COc1ccc2ncc(F)c(CCN3CC[C@@H](CNCc4ccc5c(c4C)OCCO5)C3)c2n1.Cl` are 94%, 11% and 17%.
Take `O=C(Nc1ccc2c(c1)CCC2)c1cnc(N2CCN(c3ccncc3)CC2)c(Cl)c1.O=C(O)C(F)(F)F`: the figures for the Inhibition with Plasmodium falciparum [1], in the experiment with Plasmodium falciparum [2] and in the experiment with HepG2 were 100%, 48% and 33%, respectively.
For the compound `Cc1ccc(NC(=O)NC2CCN(c3ccnc4cc(Cl)ccc34)C2)cc1.O=C(O)C(F)(F)F` (centres undefined), the Inhibition in the experiment with Plasmodium falciparum [1] is listed as 100%; in the experiment with Plasmodium falciparum [2], 96%; in the experiment with HepG2, 19%.
On the same counts, the results for `CC(C)CCN1CCCN(Cc2cccc(NC(=O)c3cc4ccccc4s3)c2)CC1.O=C(O)C(F)(F)F` are 96%, 8% and 34%.
Taken in the same sequence, the figures for `O=C(/C=C/c1ccc(Cl)c(Cl)c1)NCCCCCN1CCCN(C(=S)Nc2ccc(Cl)cc2)CC1` were 86%, 10% and 7%.
Taken in the same sequence, the figures for `Cc1cc(NCCC(=O)NCCOc2ccccc2)nc(NCCOc2ccccc2)n1.O=C(O)C(F)(F)F` were 92%, 20% and 8%.
With `N=C(N)c1ccc(NC(=O)c2cc(Sc3ccc(O)c(C(=O)Nc4ccc(C(=N)N)cc4)c3)ccc2O)cc1`, the results for the Inhibition in the experiment on Plasmodium falciparum [1], in the experiment on Plasmodium falciparum [2] and in the experiment with HepG2 were 93%, 87% and 11%, respectively.
As for `Cc1nc(N)nc(N)c1C#CC1CCCC1`, the figures for the Inhibition with Plasmodium falciparum [1], in the experiment with Plasmodium falciparum [2] and in the experiment on HepG2 were 96%, 2% and 68%, respectively.
Taken in the same sequence, the figures for `CCCCCCC(C)c1cc(OCCN(CC)CC)c2c(c1)OC(C)(C)C=C2c1ccncc1.Cl` (centres undefined) were 90%, 71% and 14%.
Taken in the same sequence, the figures for `CN(N=Cc1ccccc1)C(=N)NCCCC#Cc1cccc(CN2CCCC2)c1` were 89%, 3% and 16%.
Taken in the same sequence, the figures for `OC(CNCc1ccccc1OCc1ccccc1)c1cccc(Cl)c1` (centres undefined) were 100%, 100% and 0%.
On to `O=C(Nc1ccccc1O)c1ccc(S(=O)(=O)c2ccc(Cl)cc2)cc1`, for which the Inhibition in the experiment with Plasmodium falciparum [1] was found to be 90%; in the experiment with Plasmodium falciparum [2], 85%; in the experiment with HepG2 it was 18%.
For the compound `Cc1ccc(CNC(=O)[C@H](Cc2ccccc2)Nc2cc(C)nc(NCCc3ccc(F)cc3)n2)cc1.O=C(O)C(F)(F)F`, the Inhibition in the experiment with Plasmodium falciparum [1] is reported as 98%; in the experiment with Plasmodium falciparum [2] it was 22%; in the experiment on HepG2, 10%.
For the compound `Cc1sc2nc(CSc3ccccc3)nc(N3CCN(CC(=O)N4CCCC4)CC3)c2c1C`, the Inhibition with Plasmodium falciparum [1] amounted to 91%; with Plasmodium falciparum [2], 69%; in the experiment with HepG2, 19%.
On the same counts, the results for `COc1ccc(-c2cc(-c3nc4cc(CN)ccc4[nH]3)c(=O)n(C)c2)cc1OC` are 85%, 56% and 0%.
Taken in the same sequence, the figures for `O=C(O)/C=C/c1cccc(F)c1F` were 96%, 1% and 58%.
On the same counts, the results for `Cc1cc(C(=O)N(Cc2ccc(-c3ccc(CNCCc4ccc(S(C)(=O)=O)cc4)cn3)cc2)C(C)CN(C)C)ccc1[N+](=O)[O-].O=C(O)C(F)(F)F` (centres undefined) are 99%, 46% and 17%.
As to `O=C(O)C(F)(F)F.c1ccc(CN2CCC(NCc3ccccc3-c3ccc(CNCc4ccc5c(c4)OCO5)cc3)CC2)cc1`, the Inhibition in the experiment on Plasmodium falciparum [1] was 100%; in the experiment on Plasmodium falciparum [2], 49%; in the experiment with HepG2, 26%.
In the case of `COc1ccc(C2CC(c3cccs3)=NN2C(=O)CNc2cccc(C#N)c2)cc1OC` (centres undefined), the Inhibition is reported as 87% in the experiment with Plasmodium falciparum [1], 35% in the experiment on Plasmodium falciparum [2] and 8% in the experiment on HepG2.
Taken in the same sequence, the figures for `Oc1cc(Nc2ccnc3cc(-c4ccc(CN5CCCCC5)o4)ccc23)c(Cl)cc1F` were 100%, 81% and 30%.
